A selection: hits, their analogues and other compounds. The true share with any hit is near 0.97%.
uPA generation: blocks generation of uPA at the cell surface. cell surface uPA generation assay, qHTS. Potency, µM (series often up to 38.3 µM), most hits filed as inhibitors. actives 0.31% (n = 330,000). AID 540303; active = well fitted inhibition curve with a large enough effect; inconclusive = small, poorly fitted or top-dose-only effect; inactive = no such curve, though single readings can be large or run the other way; tested in mouse RAW 264.7 cells; also: nearly all actives have a fitted effect of over 55% in size
Epigenetic derep: derepresses silenced GFP reporter in murine cells; AID 1865; Potency, µM (titrated, usually from 53.9 µM), hits mostly activators; murine LDR cells, GFP reporter derepression, 30 h; actives 0.2% (n = 280,000); also: nearly all actives have a fitted effect of over 60% in size
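In this reporter-derepression format, murine cells bearing a silenced integrated CMV-GFP locus incubate with test compound (30 h, 37 C), then are washed and imaged; fluorescent objects of 20–120 um count as induced cells.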
MBNL1 CUG block: MBNL1-poly(CUG) RNA binding inhibition. Potency, µM (highest dose often 57.5 µM), usual class: inhibitors. TR-FRET MBNL1-His/biotin-(CUG)12 binding, 665/545 ratio. AID 2675. actives 0.036% (n = 280,000). Q9NR56; active = well fitted inhibition curve with a large enough effect in the signal ratio, with a control signal flat, not every such curve was filed as active; inconclusive = small, poorly fitted or top-dose-only effect, or effect the other way, or a change in a side signal; inactive = no such curve, though single readings can be large or run the other way; the % refers to the signal ratio
Target sequence (Q9NR56 whole entry, looked up): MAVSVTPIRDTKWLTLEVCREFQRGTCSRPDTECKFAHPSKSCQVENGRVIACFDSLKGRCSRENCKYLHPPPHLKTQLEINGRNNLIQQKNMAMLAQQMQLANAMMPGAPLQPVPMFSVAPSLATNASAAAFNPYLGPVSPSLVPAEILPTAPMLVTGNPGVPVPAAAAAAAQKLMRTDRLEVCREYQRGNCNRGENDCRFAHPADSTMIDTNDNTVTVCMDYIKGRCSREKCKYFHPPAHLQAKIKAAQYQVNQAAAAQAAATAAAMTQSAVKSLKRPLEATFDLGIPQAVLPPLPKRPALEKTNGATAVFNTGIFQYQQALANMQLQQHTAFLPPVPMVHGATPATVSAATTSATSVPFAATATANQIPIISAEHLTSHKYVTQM
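Ratiometric TR-FRET (665 over 545 nm, excitation 340 nm) tracks disruption of MBNL1-His/biotin-(CUG)12 complex after 60 min at room temperature, with compounds at 92 nM to 58 uM final.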
Akt phos inh: inhibitors of Akt phosphorylation. Neuro2A IGF-stimulated pAkt S473 HTRF, 20 min; stronger effect = lower value. activity change, % for hits at 50 µM. actives 0.32% (n = 360,000). AID 651550; in the data active = activity change below about -80%; inconclusive = mostly about -51% to -80%
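Neuro2A cells (4,500/well, DMEM with 0.5% FBS) were treated with compound at a single 50 µM final concentration, stimulated with 6 nM IGF for 20 min at 37 °C, and lysed. Phospho-Akt Ser473 was read by HTRF as 665/615 ratio ×10^4.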
CCT modulator: modulators of cytosolic chaperonin (CCT/TRiC) activity; purified chaperonin ATPase assay, HTRF ADP detection, 30 min; activity change, % (no concentration beside the values), hits read low; actives 0.3% (n = 360,000); in the data active = activity change below about -30%
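TRiC (40 or 20 nM final, by batch activity) in 30 mM Tris pH 7.4, 100 mM KCl, 5 mM MgCl2, 1 mM DTT was treated with compound at 76 uM single dose, then 10 uM ATP, 30 min at 37 °C. ADP was read by HTRF Transcreener.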
MmCpn inh: M. maripaludis TRiC chaperonin inhibition | purified Mm-Cpn ATPase, ADP Transcreener TR-FRET | Potency, µM (doses to about 76.9 µM), most hits filed as inhibitors | actives 0.031% (n = 330,000) | AID 504842; also: nearly all actives have a fitted effect of over 80% in size
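Measured: ADP formation by purified Mm-CPN. Conditions: 25 nM protein, 10 uM ATP, Tris pH 7.4 with Mg2+, K+ and DTT, 37°C for 30 min. Detection: Transcreener HTRF after 30 min at room temperature.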
Numbers stand for hits; i = inactive; ? = inconclusive; nt = no result shown. Unless noted, calls follow the shape of the dose curve; as a rule, active = well fitted curve in the direction sought with a large enough effect; inconclusive = small, poorly fitted or top-dose-only effect, or another doubt; inactive = no such curve, though single readings can be large; an effect the other way counts as inactive or inconclusive.

SMILES	uPA generation	Epigenetic derep	MBNL1 CUG block	Akt phos inh	CCT modulator	MmCpn inh
CN(C)CCCNC(=O)c1ccc(Cc2nc3ccccc3[nH]2)cc1	nt	i	nt	nt	nt	nt
CCc1ccccc1N1C(=O)N(C)c2ccccc2S1(=O)=O	nt	i	nt	nt	nt	nt
COc1ccccc1NCCC(=O)OCC(=O)NCc1ccco1	i	i	i	-106%	i	i
COCCN(C(=O)COC(=O)C1CCC(C(C)(C)C)CC1)c1c(N)n(Cc2ccccc2)c(=O)[nH]c1=O (stereo not given)	10µM	nt	nt	i	i	i
CCOc1ccc2[nH]c(C)c(CN3CCN(C)CC3)c(=O)c2c1	i	i	i	nt	i	i
Cn1c(/C=C/c2ccccc2)nc2ccccc21	4µM	i	i	i	i	i
COc1ccc(CCNC(=O)COC(=O)c2cncc(Br)c2)cc1OC	?	nt	nt	i	i	i
CCn1c(SCc2ccc(F)cc2)nnc1C1CCN(S(=O)(=O)c2ccc(OC)cc2)CC1	i	i	i	i	i	i
CCN1CCN(Cc2ccc(NC(=O)Nc3ccccc3Cl)cc2)CC1	10µM	i	i	i	i	i
COc1ccc(CCC(=O)NCCS(=O)(=O)N2CCN(c3ccc(F)cc3)CC2)cc1	i	nt	nt	i	i	i
CCN1CCN(c2ccc(N=Cc3ccccc3O)cc2)CC1	?	i	i	i	i	i
CCOc1ccc(C(C)=O)cc1COC(=O)c1ccccc1C(=O)N(C)Cc1ccccc1	i	nt	nt	i	i	i
COc1cc2c3nnc(-c4ccc(F)cc4)c-3cn(Cc3ccccc3F)c2cc1OC	i	6.3µM	i	i	i	i
C=CCOc1c(Cl)cc(CNCCC)cc1Cl	i	i	i	-91%	i	i
COC(=O)[C@@H]1C[C@]2(OC(=O)c3ccccc3)C=CC(=O)C[C@@H]2N1C(=O)OCc1ccccc1	3.16µM	i	i	i	i	i
CC(=O)C1CCC2C3CC(C)=C4CC(O)CCC4(C)C3CCC12C (stereo not given)	i	nt	nt	i	i	nt
Cc1ccccc1N=C/C=C1/C=C(c2ccccc2)OC(C)(C)O1	i	22.4µM	?	i	i	i
CC(CNC(=O)c1csc2c1CCCCC2)c1ccccc1 (stereo not given)	nt	i	nt	nt	nt	nt
O=C(Nc1ccon1)c1ccc(OC2CCCC2)cc1	10µM	i	i	i	i	i
Cc1nn(C)cc1/C=N\NC(=O)Cc1ccc([N+](=O)[O-])cc1	i	i	?	i	i	i
Cc1cc(NC(=O)CSc2nnc(-c3ccc4c(c3)OCCO4)o2)no1	i	i	i	-81%	i	i
Cc1ccc(NC(=O)COC(=O)C2CCC(=O)N2)c(S(=O)(=O)N2CCOCC2)c1 (stereo not given)	i	i	i	-114%	i	i
Cc1ccc(S(=O)(=O)Nc2ccc(O)c3ncccc23)cc1	7.9µM	?	i	i	i	i
COc1ccc(C2/C(=C(\O)c3ccc4c(c3)OCCO4)C(=O)C(=O)N2Cc2cccnc2)cc1 (stereo not given)	i	nt	i	nt	-58	?
Cc1cnn(C(=S)NCC2CCCO2)c1 (stereo not given)	i	i	i	-103%	i	i
SMILES	uPA generation	Epigenetic derep	MBNL1 CUG block	Akt phos inh	CCT modulator	MmCpn inh
CCCOC(=O)NC(CC)COC(=O)Nc1cccc(C)c1C (stereo not given)	i	i	i	-116%	i	i
O=c1[nH]c(CCl)nc2cc(-c3ccc(F)cc3)sc12	i	nt	?	i	-40	i
CC(=O)NCCNC(=O)c1ccc(Sc2ccccc2)c([N+](=O)[O-])c1	i	i	?	i	-33	i
Cn1c2ccccc2c(=O)c2cc(C#CC3(O)CCCCC3)ccc21	1.3µM	nt	i	i	i	i
COc1ccc(OC(=O)c2ccc3nsnc3c2)cc1	i	?	?	i	-48	i
CCOC(=O)C1=C(C)NC(=O)NC1C1CC=CCC1 (stereo not given)	i	i	i	i	i	i
CCCc1cc(=O)[nH]c(SCC(N)=O)n1	i	i	i	-125.2%	i	i
CC(=O)n1cc(C2C(=O)CCCC2=O)c2ccccc21	i	i	i	i	i	i
CN(C)CC(C)(C)CNC(=O)c1ccc(Cc2nc3ccccc3[nH]2)cc1	nt	i	nt	nt	nt	nt
N#Cc1c(-c2ccccc2Cl)cc(-c2ccccc2)nc1Br	i	i	i	i	i	?
O=C(Nc1cccnc1)Nc1cccc(F)c1	i	nt	?	i	i	i
N#Cc1c(-c2cccc(F)c2)cc(-c2ccccc2)nc1Br	i	i	i	-94%	i	i
Cc1ccc(Cc2nc3ccccc3nc2SCC(=O)NCCc2ccccc2)cc1	nt	i	nt	nt	nt	nt
CCOc1cc2sc(N3CCC(C(=O)NCCCN4CCCC4=O)CC3)nc2cc1Br	i	nt	i	i	i	i
O=C(CSc1nnc(NC(=O)c2cccc(F)c2)s1)NCC1CCCO1 (stereo not given)	?	nt	i	i	i	i
COc1cccc(C(=O)c2c[nH]c(C(=O)NCc3ccco3)c2)c1	i	i	i	-112%	-42	i
CCOC(=O)COc1cccc2c(=O)n(CC(=O)NCCc3ccc(OC)c(OC)c3)ccc12	nt	i	i	nt	nt	i
CCn1c(C)cc(/C=C2\NC(=O)N(CC(=O)Nc3ccc(F)cc3)C2=O)c1C	i	25µM	i	i	i	i
COc1ccc(/C=N\NC(=O)c2sccc2C)cc1Cn1nc(C)cc1C	i	nt	i	i	i	i
Cc1ccc(-c2nnc(Nc3ccc(OCC(N)=O)cc3)c3ccccc23)cc1S(=O)(=O)N(C)C	nt	i	nt	nt	nt	nt
Cc1ccc(C(C)C)c(OCc2ccc(C(=O)Nc3ccc(S(N)(=O)=O)cc3C)o2)c1	nt	i	nt	nt	nt	nt
CCC1C(=O)C(CC)C(c2ccccc2)NC1c1ccccc1 (stereo not given)	i	nt	i	i	-50	i
O=Nc1c(O)c2ccccc2c2ccccc12	5.6µM	nt	nt	i	i	nt
COc1cc2sc(-c3ccccc3OC)c(-c3ccc(OCCN4CCOCC4)cc3)c2cc1OC	?	nt	nt	i	i	45µM
COc1ccc2c(=O)cc(-c3ccncc3)oc2c1OC	i	nt	nt	i	i	nt
SMILES	uPA generation	Epigenetic derep	MBNL1 CUG block	Akt phos inh	CCT modulator	MmCpn inh
CCOc1ccc(/C=N/n2c(C)nnc2C)cc1OC	i	i	i	i	i	i
N#Cc1c(N)nc(SCC(=O)C23CC4CC(CC(C4)C2)C3)c(C#N)c1-c1ccc(Cl)cc1	i	i	i	-82%	-40	i
COc1ccccc1-c1noc(CCC(=O)Nc2cccc(C(F)(F)F)c2)n1	i	i	i	-105%	i	i
CCOC(=O)c1[nH]c(C)c(C(=O)NCCc2ccccc2)c1C	nt	i	nt	nt	nt	nt
COc1ccc(C(=O)c2c[nH]c(C(=O)NCc3ccco3)c2)cc1	i	i	i	i	i	i
O=C(CCS(=O)(=O)c1ccc2c(c1)NC(=O)CO2)NCCc1ccccc1	i	nt	i	i	i	i
CCOC(=O)CC(=O)CSc1nc(N)c(C#N)c(-c2ccc(Cl)cc2)c1C#N	i	i	i	i	i	i
O=[N+]([O-])c1ccc(O)c2ncccc12	?	6.3µM	?	i	i	i

Assay outcomes deposited in PubChem by National Center for Advancing Translational Sciences (NCATS).
